# From PubChem
# Many of the other results were omitted from the sample, so hits are more common in it than they were.
# Pf Dd2 growth – qHTS Primary assay for Inhibitors of Plasmodium falciparum Dd2 growth in vitro. P. falciparum Dd2 growth, SYBR Green, 72 h. hit rate 4.3% among 120,000. Potency, µM (series often up to 28.9 µM), without a hit: at the highest dose activity, negative = inhibition, hits mostly inhibitors. AID 1347417, 2020; active = well fitted inhibition curve with a large enough effect;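 also: plate controls were DMSO vehicle for no effect and reference drug for full effect; nearly all actives have a fitted effect of over 65% in size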
#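 Readout: SYBR Green fluorescence, 485 nm excitation, 535 nm emission, after ~16 h lysis at 37C. Before that, Dd2-infected red cells (2.5% hematocrit) grew 72 h with compound, 29 uM top final concentration.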
# An asterisk follows results filed as active; i = inactive; [ ] = dose if it differs, or a comment. Potency is read from the fitted curve at half-maximal effect.
SMILES,Pf Dd2 growth
O=C(NCCC1CCN(C(=O)Nc2cccc(F)c2)CC1)c1cc(F)ccc1F,-18%
CCN(CC)CCOC(=O)c1ccc(NC(=O)CSc2cc(=O)n(CC)c3ccccc23)cc1,89%
COc1ccc(CC(=O)NCCc2csc(-c3cccc(C)c3)n2)cc1,13µM*
CCOc1cc(=O)n2c(c1C(=O)NCCCN1CCCc3ccccc31)CCCCC2,-19%
CN1C(=O)CCCCC1C(=O)NC1CCCC1 (stereo not given),-10%
Cc1ccc(NC(=O)[C@H](CSCc2ccccc2)N2Cc3ccccc3C2=O)cc1,i
CN(C)C(=O)CN1CCCC(CO)(CC2CC2)C1 (stereo not given),-20%
COc1cc(F)ccc1-c1cc(-c2c(C)noc2C)c2cncn2c1,3.5µM*
CCOc1nccnc1NC1CCN(S(=O)(=O)C2CC2)CC1,46%[5.79 µM]
O=c1cc(-c2cccnc2)nc(-c2ccc(CN3CC[C@@H](O)C3)cc2)[nH]1,-28%
CC(C)NC(=O)N1CC[C@@H](CC(=O)O)[C@@H](CC2=NCCc3ccc(C(C)(C)C)cc32)C1,i
COc1ccc(-c2noc([C@@H]3CCCN3C(=O)Cc3cccc(F)c3)n2)cc1OC,i
CC(C)NC(=O)N[C@H]1C[C@@H](Cc2cc(CN3CCN(c4ccccc4)CC3)on2)C1(C)C,10µM*
O=c1[nH]c(N2CCOCC2)nc2c1CCN(Cc1cccc(Cl)c1)CC2,18%[5.79 µM]
Cc1cc(OCC(=O)NCC2(N3CCOCC3)CCCCC2)ccc1Cl,i
O=C(N1CCC[C@H]1c1nc(-c2ccccc2Cl)no1)C1(c2ccccc2)CC1,-10%
O=C(O)C[C@@H]1CCN(C(=O)c2ccccc2)C[C@@H]1CC1=NCCc2cc(F)ccc21,3%[44.1 µM]
Cc1ccc(NC(=O)Cn2ccn3nc(-c4ccc(F)cc4)c(CO)c3c2=O)c(Cl)c1,18%
COc1cc(=O)n2c(c1C(=O)Nc1ccc(F)c(Cl)c1)CCCC2,51%
O=C1c2cnc(-c3ccc(CO)cc3)nc2OCCN1Cc1ccc(F)cc1F,-41%[44.1 µM]
Cc1nnc([C@@H]2CC(F)(F)CN2C(=O)c2ccc3ncccc3c2)o1,i
Cc1ccc(CN2CCC(N3CC(OCC4CC4)C34CCOCC4)CC2)s1 (stereo not given),10µM*
O=C(NC1CC1)c1ccc2nnc(-c3ccc(C(F)(F)F)cc3)n2c1,4%
COCc1nc(CCNC(=O)c2sc(C)nc2C)no1,54%
CCc1c(C)nn(CC(=O)N2CCC3(CCNC(=O)CC3)CC2)c1C,-4%
SMILES,Pf Dd2 growth
COc1ccc(-n2cc(CN3CCN(C)C(C)C3)c(-c3cccc(F)c3)n2)cc1 (stereo not given),-14%
CN(C)c1nccnc1OC1CCN(C(=O)CC2CCCC2)C1 (stereo not given),-9%
COc1cc2cc(CN3CCC(N(C)C)C3)c(-c3cccc(Cl)c3)nc2cc1OC (stereo not given),7.9µM*
CN(C)[C@H]1C[C@@H](Cc2cc(CCO)on2)C1(C)C,-6%[44.1 µM]
COc1ccccc1CNC(=O)c1ccc(Cn2c(SCc3ccccc3)nc3cccnc32)cc1,8.9µM*
Cc1ccccc1NC(=O)CSc1nc2ccc(NC(=O)c3ccco3)cc2s1,11µM*
O=C1[C@@H]2C[C@@H](O)CN2C2(CN(Cc3ccccc3Cl)C2)C(=O)N1Cc1ccccc1F,-25%
Cc1nn(C)c2nc(N3CCCCC3CN3CCOCC3)sc12 (stereo not given),0%
COc1ccc(CN2CCCC(CO)(CC3CC3)C2)c(F)c1 (stereo not given),13µM*
CS(=O)(=O)N1CC2(CCN(CC3CC3)C2)Cc2ccccc21 (stereo not given),-13%
Cc1cc(OCC(=O)c2ccc3c(c2)N(CCCC(=O)NCC2CC2)C(=O)CO3)ccc1Cl,i
CNC(=O)CCn1ncc2cc(OCc3ccccc3-c3ccc(OC)cc3C)ccc21,5.6µM*
O=C(CSc1n[nH]c(-c2ccccc2)n1)N1CCN(c2ccc(F)cc2)CC1,5%
COc1ccccc1OCCNC(=O)C1CCCN(Cc2ccncc2)CCC(=O)NCC1 (stereo not given),2%
CCCN1CCC[C@H]1c1nc(-c2ccc(NCCOC)nc2)no1,-7%[44.1 µM]
O=C(NCCc1ccccc1)c1ccc(CSc2nc3ccncc3n2Cc2ccccc2F)cc1,7.1µM*
O=C(Cn1c(=O)n(Cc2nc(-c3ccccc3)no2)c(=O)c2cc3c(cc21)OCO3)Nc1ccc(Cl)cc1,10µM*
COCC(=O)N1C[C@@H]2CCCN3CCC[C@@H]([C@H]23)[C@H]1CCCC(=O)N1CCOCC1,11%
Cc1cc(C)c(CNC(=O)c2nc(-c3ccccc3C#N)cc3c2ccn3C(C)C)c(=O)[nH]1,i
CC(C)CCNC(=O)C1CCN(C(=O)c2cc3sccc3n2Cc2ccc(Cl)cc2)CC1,13µM*
CCn1nc(C)c(CCN(C)C(=O)Cn2nc3n(c2=O)CCC(N)CC3)c1C (stereo not given),i
CCOc1ccccc1C1NC(=O)N(CC(=O)Nc2ccc(C)cc2)C2=C1C(=O)OC2 (stereo not given),-14%
CCc1nc2nccc(-c3ccc(OC)c(OC)c3)n2n1,-21%
